Screening data as filed in PubChem BioAssay.
Compounds with a hit are over-represented: about 11% of the library has one in this group of screens.
Tau FP inhib: blocks human tau fibril formation measured by polarization. K18 P301L tau heparin fibrillization, Alexa594 FP, 6 h. Potency, µM (series often up to 57.7 µM), without a hit: top-dose activity, negative = inhibition, usual class: inhibitors. 280,000 compounds, 0.39% hits; further: potency means the concentration at half of the fitted maximal effect; nearly all actives have a fitted effect of over 55% in size
Target sequence (P10636 561-689 P618L limits assumed): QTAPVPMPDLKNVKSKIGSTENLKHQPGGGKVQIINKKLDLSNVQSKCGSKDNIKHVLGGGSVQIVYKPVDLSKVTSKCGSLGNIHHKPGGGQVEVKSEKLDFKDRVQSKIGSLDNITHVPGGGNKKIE
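Quantitative HTS format: compounds meet 15 uM recombinant K18 P301L tau and Alexa 594-tau tracer in 100 mM sodium acetate pH 7; 20 uM heparin triggers fibrillization at 37 C over 6 hr; FP gives the signal.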
G9a inh: inhibitors of human histone lysine methyltransferase G9a; Q96KQ7; G9a H3K9 monomethylation, AlphaScreen, 2 h; Potency, µM (top dose mostly 102 µM), inactives show at the highest dose activity, negative = inhibition, hits mostly inhibitors; 350,000 compounds, 8.8% hits; AID 504332; further: potency means the concentration at half of the fitted maximal effect; nearly all actives have a fitted effect of over 75% in size
Target sequence (Q96KQ7 913-1193 limits assumed): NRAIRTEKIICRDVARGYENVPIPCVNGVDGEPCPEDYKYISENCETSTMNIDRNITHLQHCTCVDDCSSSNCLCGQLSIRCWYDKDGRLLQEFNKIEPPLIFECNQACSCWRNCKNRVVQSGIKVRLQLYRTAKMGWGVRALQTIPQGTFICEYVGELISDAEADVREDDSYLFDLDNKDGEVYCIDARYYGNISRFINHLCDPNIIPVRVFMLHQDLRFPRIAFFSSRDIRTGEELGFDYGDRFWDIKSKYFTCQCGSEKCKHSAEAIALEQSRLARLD
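G9a (20 nM) preincubated 15 min RT with compounds, then 500 nM biotinylated H3K9 peptide and 20 uM SAM added; 2 h RT reaction. Monomethyl-H3K9 product detected by AlphaScreen with anti-H3K9me1 antibody, streptavidin donor and anti-rabbit IgG acceptor beads.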
Tau ThT inhib: inhibitors of human tau fibril formation, thioflavin T binding | Potency, µM (series often up to 57.4 µM), inactives show at the top dose activity, negative = inhibition, actives largely listed as inhibitors | P10636 | recombinant tau K18 P301L, heparin-induced fibrillization, ThT fluorescence | 270,000 compounds, 2.1% hits; further: potency means the concentration at half of the fitted maximal effect; nearly all actives have a fitted effect of over 55% in size
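Recombinant human tau K18 fragment […] carrying P301L, 15 uM unlabeled plus 0.24 uM Alexa 594-labeled, was fibrillized with 20 uM heparin in 100 mM sodium acetate pH 7 for 6 hr at 37 C; 30 uM ThT fluorescence read after 1 hr.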
Tau fluor cs: counter-screen for tau fibril formation inhibitors; tau K18 P301L Alexa594 fluorescence, heparin fibrillization; Potency, µM (doses to about 57.7 µM), for inactives: at the top dose activity change, negative = decrease; 280,000 compounds, 0.93% hits; further: potency means the concentration at half of the fitted maximal effect; nearly all actives have a fitted effect of over 55% in size
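Human tau K18 P301L (15 uM unlabeled, 0.24 uM Alexa 594-labeled) in 100 mM sodium acetate pH 7 with 20 uM heparin, 6 hr at 37 C. ThT 30 uM added, 1 hr ambient; Alexa 594 FP and total fluorescence read at 555/632 nm.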
Sfp PPTase inh: blocks B. subtilis Sfp PPTase activity; Q9F4F7; Biochemical Sfp PPTase activity, qHTS; Potency, µM, without a hit: largest response in the series, negative = inhibition, usual class: inhibitors; 310,000 compounds, 3.5% hits;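 further: the enzyme is Sfp with the accession as filed and its product quenches rhodamine fluorescence; potency means the concentration at half of the fitted maximal effect; 0% = enzyme reaction without inhibitor and -100% = no enzyme wells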
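With Hepes-Na pH 7.6 buffer containing 10 mM MgCl2, Sfp (15 nM) modified BHQ-2-YbbR (12.5 uM) using rhodamine-CoA (5 uM). Two reads 30 minutes apart at 525/598 nm yielded each well's rate.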
FBPA coupling cs: counter-screen for Giardia aldolase inhibitors: coupling enzyme system. coupling enzyme system counterscreen, AmpLite Red fluorescence. activity change, negative = inhibition, % at 58.2 µM, hits read low. 290,000 compounds, 0.67% hits. AID 2472; in the data active means activity change below about -30%
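Coupling enzymes only (glyceraldehyde-3-phosphate) + compound, at 57.5 uM final, 10 min RT; add substrate/coupling/AmpLite Red mix, 20 min RT; fluorescence ex 525/em 598 nm. Actives flag coupling-system interference.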
* = called active by the depositor; u = inconclusive; x = no result given; ! = not confirmed by another sample; [ ] = remark or other dose. Unless noted, the call rests on the fitted dose curve; in most records, active means well fitted curve in the direction sought with a large enough effect; inconclusive means small, poorly fitted or top-dose-only effect, or another doubt; inactive means no such curve, though single readings can be large; an effect the other way counts as inactive or inconclusive. Unless noted, on the % scale 0 is the no-effect control and ±100 the full control effect.

SMILES | Tau FP inhib | G9a inh | Tau ThT inhib | Tau fluor cs | Sfp PPTase inh | FBPA coupling cs
CC(=O)Nc1cc(-c2ccccc2)ccc1O | 6% | 28µM* | 5% | 3% | -11% | -2
Nc1nc(SCC(=O)c2c(N)n(C3CC3)c(=O)[nH]c2=O)n[nH]1 | x | 11µM* | x | x | x | x
Cc1ccc(NC(=O)CN2C(=O)N/C(=C/c3ccc(C)s3)C2=O)cc1 | -14% | u | -11% | -15% | 40µM* | 0
Cc1ccc[n+](-c2nc3ccccc3nc2C(=C=[N-])C#N)c1 | 0% | 50µM*! | u | 0% | -17% | -3
COc1ccccc1-c1nc(C#N)c(N2CCc3ccccc3C2)o1 | 7% | u | -18% | -27% | -20% | 1
COc1ccc(NC(=O)CN2CCN(CC(=O)Nc3cc(OC)cc(OC)c3)CC2)cc1 | -13% | u | -14% | -16% | -5% | -16
C=CCN1C(=O)N/C(=C/c2ccc(C)o2)C1=O | u | u | 25µM* | -13% | 10µM* | -39*
Nc1cc(-c2ccccc2)ccc1O | 5% | 22µM* | u | -21% | -15% | -4
COc1cc(C)c(NC(=S)Nc2cccc(Cl)c2)cc1OC | 2% | 89µM* | -10% | -16% | 45µM* | 2
c1ccc(C2[C@H]3CN(Cc4cccnc4)[C@H](c4ccccc4)C34CC2(c2cccnc2)C4)cc1 (some centres undefined) | 0% | -37%[59 µM] | u | -6% | 56µM*! | 2
COc1cc(NS(=O)(=O)c2c(C(=O)N3CCCCC3)c(C)n(C)c2C)cc(OC)c1OC | -1% | 7%[59 µM] | -2% | -2% | x | x
Cc1cccc(C2(c3cccc(C)c3)CC2C(=O)NCC2CCCO2)c1 (centres undefined) | 12% | 17% | 1% | 7% | 18% | 0
CN(CCOC(=O)c1ccco1)Cc1ccccc1 | 2% | -1% | -7% | -2% | 9% | -4
O=C(Nc1cc(Cl)ccc1N1CCCC1)C1=NN(c2ccccc2)C(=O)CC1 | x | 45µM* | x | x | -8% | x
CN(C)S(=O)(=O)N(CC(=O)NCCSCc1c(F)cccc1Cl)c1ccccc1 | -5% | 6%[59 µM] | -6% | -11% | x | x
Cc1cccc(CCNC(=O)c2cc3c(=O)[nH]c4ccc(C)cc4c3s2)c1 | -14% | -1%[59 µM] | -7% | -27% | x | x
Cc1ccc(C(=O)CCC(=O)N2CCC(C(N)=O)CC2)s1 | x | 2%[2.33 µM] | x | x | x | x
Cc1ccc(/C=N/NC(=O)Cn2cnc3ccccc32)o1 | 2% | x | -6% | -2% | -65% | -1
COc1ccc(Nc2nc(-c3ccccc3)nc3ccccc23)cc1 | x | 11% | x | x | 3% | 0
CCCNC(=O)C1(CC2CC(c3ccccc3)=NO2)CCN(C(=O)C2CCCC2)CC1 (centres undefined) | x | 15%[2.33 µM] | x | x | x | x
Cn1c(=O)n(C)c2cc(NS(=O)(=O)c3ccc(C(C)(C)C)cc3)c(NCc3ccccc3)cc21 | 3% | 14µM* | u | u | x | x
CCCCc1ccc(NC(=O)CSc2nc3ccccc3nc2N2CCCCC2)cc1 | -3% | 22%[59 µM] | u | u | x | x
Cc1cccc(-n2c(-c3csc(C(C)C)c3)n[nH]c2=S)c1 | 0% | u | u | -19% | 1% | 3
CC(C)CN(C(=O)c1cccc(F)c1)c1c(N)n(CC(C)C)c(=O)[nH]c1=O | x | 22% | x | x | -1% | 1
N[C@H](C(=O)O)[C@@H]1[C@@H](C(=O)O)C1(F)F | u | 31%[59 µM] | 4% | -1% | 89µM* | 3
SMILES | Tau FP inhib | G9a inh | Tau ThT inhib | Tau fluor cs | Sfp PPTase inh | FBPA coupling cs
CC1Cc2ccccc2N1CC(=O)Nc1ccc(N2CCOCC2)cc1 (centres undefined) | 14% | u | -10% | -14% | 5% | 2
O=C(CSC1=Nc2ccccc2C2=NC(Cc3ccccc3)C(=O)N12)Nc1cccc(Cl)c1 (centres undefined) | -19% | -2%[12.7 µM] | 3% | u | x | x
COc1cccc(CN2C[C@]34C=C[C@@H](C[C@@H]3S2(=O)=O)O4)c1 | -7% | 0%[59 µM] | 7% | 7% | 89µM* | 1
CC1CN(Cc2ccc(Cl)cc2Cl)CC(C)O1 (centres undefined) | 4% | 10µM* | -6% | -3% | -29% | 1
COC(=O)c1c(N)sc(C(=O)N2CCOCC2)c1C | -1% | 0%[12.7 µM] | -6% | -3% | 23% | 0
Cc1cccc(NNC(=S)Nc2c(C)cccc2C)c1 | x | 45µM* | x | x | 9% | 0
CCOc1cc2c(cc1/C=C1/NC(=O)N(CC(=O)OC)C1=O)OCO2 | 7% | 3% | -1% | -1% | 22% | -2
Cc1noc(C)c1C(=O)N1CCC[C@@]2(CCN(c3ncccn3)C2)C1 | x | -11%[12.7 µM] | x | x | 11% | 1
CCCCN1C(=S)NC[C@@H]1Cc1ccccc1 | 4% | u | -5% | -5% | 20% | 0
O=S(=O)(Nc1nc2c(s1)CCCC2)c1ccc(Br)cc1 | -3% | u | -14% | -15% | 9% | 9
CCOc1ccc(/C=C2\SC(=S)N(CCC(=O)N(CCO)c3ccccc3)C2=O)cc1 | x | 16µM* | x | x | u | -1
CN(C)c1ccc(/C=N\NC(=O)c2cccc3cc[nH]c23)cc1 | 0% | x | 10µM* | u | -3% | -3
Cn1c(C(=O)N2CCCC(C(=O)NCc3ccc4c(c3)OCO4)C2)cc2sccc21 (centres undefined) | 4% | 50µM* | -10% | -12% | 4% | 2
COc1cc(C2CC(=O)N(Cc3cccc(F)c3)c3ccccc3S2)cc(OC)c1OC (centres undefined) | -2% | -1%[59 µM] | -5% | -24% | x | x
COc1cc(CN2CCN(C(=O)c3cccc4ccccc34)CC2)cc(OC)c1OC | x | 20µM* | x | x | -3% | 0
O=C(OCCCN1CCOCC1)c1ccc(O)c(O)c1 | -2% | 13µM* | -11% | -6% | u | 1
O=C1C(=O)N(Cc2ccco2)C(c2cccc(Cl)c2)/C1=C(\O)c1ccc2c(c1)OCCO2 (centres undefined) | -1% | u | -19% | -1% | u | 3
Cc1ccccc1-n1c(-c2csc3ccccc23)n[nH]c1=S | 5% | 2µM* | 0% | 0% | 14% | 0
CNC(=S)N1CCN(c2ccc([N+](=O)[O-])cc2)CC1 | -1% | 8% | 5.6µM* | -6% | 14% | x
COCCSc1ccccc1C(=O)N1CCN(Cc2ccccc2)CC1 | 1% | u | -10% | -1% | 11% | 1
